Results on 40 sequences are retold here after the OligoGym collection.
Also: reference of the scale not given here.

One assay addresses KCND2. Kind of assay: pooled miR-30 sensor sort-seq; sequence = guide strand. The note with it: shRNA.
Take TTACTGAGTAAACCATTCCGTT: the sensor-assay potency score (higher = more potent) was -1.06.
Still for that read-out and setting: the result for TTTGTCTGCTCGTTGATTCTGG reads -0.31.
Regarding TCAGCGAACAGATAGAACCAAA, the sensor-assay potency score (higher = more potent) was -1.25.
The same measure, in the same setting: the result for TTGTACTCCTCATAACAGCAGT reads -0.753; that for TTGTGTCGTCGTGAACAGCAGG, -0.722.
As to TTGTATACTACCTTGATGGCTT, the sensor-assay potency score (higher = more potent) amounted to 0.674.
Take TAGAACACCAGGGCCATCGTGC: the sensor-assay potency score (higher = more potent) is -0.481.
Still for that read-out and setting: the result for TTGTCTGTCATCACCAGCCCAA reads -0.744; that for TTAAAGATCCTGAAGACCCGGA, 0.918; that for ATTAACAGTTGCAACTTCCATG, -0.92.

For another assay, the target named is KCNE1. Described as above. The following applies: shRNA.
As for TCGATGTAGACGTTGAATGGGT, the sensor-assay potency score (higher = more potent) was -0.608.
Still for that read-out and setting: the result for TTGTTCTATGGCCAGATGGTTT reads -1.5; that for TTGCCAGGCATCGGACTCGATG, -1.64.
Same read-out and setting: the result for TTGTCCTTCTCTTGCCAGGCAT reads -1.07; that for TCAACGACATAGCACGACCTGT, -0.979.
Consider TAGAGAAACAGTGAAACAGTGT, for which the sensor-assay potency score (higher = more potent) was found to be 0.334.
In the case of TTCGAGTGCTCCAGCTTCTTGG, the sensor-assay potency score (higher = more potent) was -0.829.
Consider TTTTCAACGACATAGCACGACC, for which the sensor-assay potency score (higher = more potent) is -1.08.
As to TTTAGAGAAACAGTGAAACAGT, the sensor-assay potency score (higher = more potent) is -0.257.
As for TCGGACTCGATGTAGACGTTGA, the sensor-assay potency score (higher = more potent) is -0.164.
Still for that read-out and setting: the result for TTCTTGGAGCGGATGTAGCTCA reads -0.819.
For the sequence TCCAGCTTGCCGTCACTGCTGC, the sensor-assay potency score (higher = more potent) was -1.06.

The next assay deals with KCNH5. The description is as above. The note with it: shRNA.
With TATACAAGCAATATCTATGTTT, the sensor-assay potency score (higher = more potent) is -0.652.
Still for that read-out and setting: the result for TTGAACTTCTGGAAGAGCTTTC reads -0.184.
The same measure, in the same setting: for TTCGTGTTTGACTTCCTGCAGT the value was -0.357.
On the same count and under the same terms, for TTTTCTTGTACAGAAGAACTTC the value was 0.0958; for TTCCACTGTCACAAGAATCTGT, 0.6.
Take TAAACAAGACAGCAGATCGATC: the sensor-assay potency score (higher = more potent) was -1.19.
As to TTTGAACAACGTAATATCCTTG, the sensor-assay potency score (higher = more potent) is -0.17.
Same read-out and setting: for TGAGACACTAAAAATATCCTGA the value was 0.518; for TTACATATCAAAATCCATGTGT, 0.412.
Still for that read-out and setting: the result for TTTCTTCACATCACTGATCTTA reads 0.0331; that for TAGAGTTTTAGGAAGTCCCGTA, -0.0513; that for TTGAACAACGTAATATCCTTGA, 0.815.

A further assay concerns the target KCNJ11. Described as above. The following applies: shRNA.
As for TTGACGGTGTTGCCAAACTTGG, the sensor-assay potency score (higher = more potent) is -1.46.
With ACATGGTAGATGATCAGCGGGG, the sensor-assay potency score (higher = more potent) was -0.798.
The same measure, in the same setting: for TCATCGGCCAGGTAGGAGGTGC the value was -0.639; for ATCAATGACATGGTAGATGATC, -1.55; for TACAATGGGCACAAAGCGCTGG, 0.352.
Same read-out and setting: the result for TAGCATAGTGACAAGTGCCTTG reads 0.123.
